Measured values reported in PubChem BioAssay (NCI).
About 79,000 compounds went through this panel and 15% of them were active in at least one assay; those are over-represented in the sample as a whole. Unmarked numbers belong to inactive results. Cut-off read from the data, not from the text of the source: active = growth inhibition above about 70%; inactive = the rest.

Test: NCI Yeast Anticancer Drug Screen. Data for the mec2-1 strain (AID 157)
Conditions: S. cerevisiae mec2-1 strain, at 50.0 µM, active compounds read high
In short: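 Yeast mec2-1 mutant treated with compound. Readout: growth inhibition vs vehicle controls.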

SMILES	growth inhibition
CC(=O)Nc1ccc(Cc2ccc(Cl)cc2)cc1	0.7%
CCC(=O)Nc1ccc(C)cc1C	12.9%
CC(C)c1ccc(OC(=N)c2ccccc2)cc1	-7.35%
CC/C(=N/NC(=O)c1ccccc1)c1ccccc1	9.5%
CCOC(=O)c1cc(=O)[nH]c(N)n1	-10.8%
O=C1OCC(O)=C1C(c1ccc(Cl)cc1)c1cc2c(cc1O)OCO2 (centres undefined)	-16.7%
COC(=O)c1ccccc1/C=C1\Cc2ccc3c(c2C1=O)CCCC3	-52.6%
CC(C)CNC(=S)N/N=C/C=C/c1ccc([N+](=O)[O-])cc1	10.4%
CC(=O)c1ccccc1NC(=O)C(=O)C(C(=O)c1ccc2ccccc2c1)C1OC(=O)c2ccccc21 (centres undefined)	3.45%
C[Si](C)(C)N1CCCC1	-26.9%
O=S(=O)(CC(Br)c1ccccc1)c1ccccc1 (centres undefined)	6.15%
COc1cc(C)oc(=O)c1	6.15%
CCOC(C)OCCCI (centres undefined)	-21.3%
c1cc(CCc2ccncc2)ccn1	-16.1%
O=C1NC(c2ccccc2)(c2ccccc2)C(=O)N1CCCCCCN1C(=O)NC(c2ccccc2)(c2ccccc2)C1=O	3.45%
CCNC(=O)C1CC2C=CC1C2 (centres undefined)	2.1%
COc1ccc(/C=C2\N=C(c3ccc(N)cc3)OC2=O)cc1OC	-0.05%
COc1ccc2[nH]c3c4c(cc(-c5ccccc5)c3c2c1)C(=O)N(c1ccccc1)C4=O	-6%
COc1ccc2cc3n(cc-2c1=O)CCc1cc2c(cc1-3)OCO2	-3.1%
Nc1ccc(NC(=S)Nc2ccccc2)cc1	-18.3%

SMILES	growth inhibition
CN(CCC(=O)O)S(=O)(=O)c1ccccc1	-17.2%
Cc1oc2ccccc2c(=O)c1Cn1cnc2ccc([N+](=O)[O-])cc21	10.3%
O=C1/C(=C/c2ccc(F)cc2)CC/C1=C\c1ccc(F)cc1	-12.1%
CC(=O)c1ccc(O)c(CN(C2CCCCC2)C2CCCCC2)c1O	-10.3%
O=c1c2ccccc2c2nccn2c2ccccc12	3%
C=CCNC(=O)N(CCCC(NC(C)=O)C(=O)NCc1ccccc1)Cc1ccccc1 (centres undefined)	-2.85%
CCOP(C)(=O)C(Cc1c[nH]c2ccccc12)C(=O)O (centres undefined)	-19.7%
COc1cc(O)c2c(c1)C(=O)c1cc3c(c(O)c1C2=O)C(O)C(OC)C(C)(O)C3O (centres undefined)	54.3%
C=CCNC(=S)NNC(=S)NCC=C	34.1%
CN1C(=O)C(n2[nH]c(=O)n(-c3ccccc3)c2=O)C(=O)N(C)C1=O	12.7%
CC(=O)OCC1C(=O)OCC1C(=O)N1Cc2cc3ccccc3nc2C1 (centres undefined)	-1.55%
CC1=CC(=O)/C(=C/N2C(=O)CNC2=S)C(=O)O1	-37.1%
CC/C(=N\NS(=O)(=O)c1ccc(C)cc1)c1ccc(Br)cc1	-7.2%
O=C(Oc1ccc(OC(=O)c2ccccc2)c(C2CCCCCC2)c1)c1ccccc1	-1.75%
CCCCN(CCCC)CC(O)c1cc(-c2ccc(C(F)(F)F)cc2)nc(-c2ccc(C(F)(F)F)cc2)c1 (centres undefined)	2.45%
CN(C)C(=O)c1cccc(C2CCCCC2)c1O	1.85%
C=C(CC(=O)OCC)C(=O)OCC	4.6%
CCCCCC/C=C\CCCCCCCCCc1cccc(OC)c1O	6.65%
O=C(NNC(=O)c1ccccc1Br)c1ccccc1Br	-48.8%
